Reference: PubChem BioAssay AID1159580 (chemical genetic matrix, 2015)
About 2,000 (36%) of roughly 5,500 compounds were called active. Inconclusive results (about 18%) are left out. Rule as the data show it: active = normalized growth mostly below about 0.91 (no sharp cut-off); inconclusive = no clear call, values can overlap the other calls; inactive = mostly above about 0.92. The list shows a part of the results.

Assay: chemical genetic growth profiling, strain panel (AID 1159580);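 also: tested at 20 µM; growth read once vehicle control cultures reached saturation at 30 °C; 1 = growth at the plate median or of vehicle wells; lower values mean less growth of the strain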
Conditions: S. cerevisiae deletion strains, growth OD

Measured: normalized growth

C=CCN1CC[C@]23c4c5ccc(O)c4O[C@H]2/C(=N\NC(=O)c2ccccc2)CC[C@@]3(O)[C@H]1C5
inactive: locus YAL013W, strain DEP1, stronger effect = lower value 0.989 | locus YAL040C, strain CLN3, stronger effect = lower value 1.06 | locus YCL061C, strain MRC1 (second series), stronger effect = lower value 0.987 | locus YDR363W, strain ESC2, stronger effect = lower value 0.998 | locus YER002W, strain NOP16, stronger effect = lower value 1.03 | locus YGR078C, strain PAC10, stronger effect = lower value 0.985 | locus YNL153C, strain GIM3, stronger effect = lower value 0.983 | locus YNL175C, strain NOP13, stronger effect = lower value 0.993 | locus YNL197C, strain WHI3, stronger effect = lower value 0.996 | locus YNL224C, strain SQS1, stronger effect = lower value 1 | locus YOR083W, strain WHI5 (second series), stronger effect = lower value 0.991 | locus YPL241C, strain CIN2, stronger effect = lower value 0.996
